The results in this text go back to PubChem BioAssay (EPA / NIEHS).

Records with an inconclusive call do not appear. Activity calls are given as the source filed them. How the source made its calls: active means hit-call score of the fitted dose curve at least 0.9, where 1 is the maximum; inconclusive means response in the unintended direction; inactive means score below 0.9.

The term AC50 denotes the concentration at which the activity in the assay is half-maximal.

Chain of rat Neurokinin-3 Receptor (NK3), Tacr3 (gene 24808) (P16177 whole entry, looked up): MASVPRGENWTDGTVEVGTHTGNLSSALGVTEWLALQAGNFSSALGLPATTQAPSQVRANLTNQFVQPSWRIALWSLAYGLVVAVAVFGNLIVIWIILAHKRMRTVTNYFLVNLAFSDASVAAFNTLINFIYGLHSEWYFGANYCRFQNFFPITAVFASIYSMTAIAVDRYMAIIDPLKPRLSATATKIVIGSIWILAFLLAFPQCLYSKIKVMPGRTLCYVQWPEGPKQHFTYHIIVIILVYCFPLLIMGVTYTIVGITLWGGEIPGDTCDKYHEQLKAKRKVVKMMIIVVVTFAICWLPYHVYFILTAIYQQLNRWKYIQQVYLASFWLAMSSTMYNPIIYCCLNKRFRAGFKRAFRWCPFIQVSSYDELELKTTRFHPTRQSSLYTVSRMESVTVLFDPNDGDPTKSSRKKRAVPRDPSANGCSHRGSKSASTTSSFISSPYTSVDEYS

One assay deals with rat Neurokinin-3 Receptor (NK3), Tacr3 (gene 24808) (UniProt P16177). The assay is described as follows: NVS_GPCR_rNK3: NovaScreen (NVS) G Protein-Coupled Receptor Assay for rat Neurokinin-3 Receptor (NK3) (AID 2283310). The gist of the method:
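Rat cortical membranes; radioligand binding with filtration and scintillation counting, 2 h after dosing. Primary screen in duplicate at 25 uM, then concentration-response up to 50 uM; loss of binding signal relative to DMSO.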
Regarding `CN(C)C(=O)Nc1cccc(C(F)(F)F)c1`, the call was inactive. On the same count and under the same terms, with `C[Si](Cn1cncn1)(c1ccc(F)cc1)c1ccc(F)cc1` the entry was “inactive”; with `CCOP(=O)(NC(C)C)Oc1ccc(SC)c(C)c1` (stereo not drawn), “inactive”; with `CCCOCC(=Nc1ccc(Cl)cc1C(F)(F)F)n1ccnc1`, “inactive”.

In a further assay the target is rat Opioid Receptor, Non-selective Sodium (Na+) Binding, Oprm1 (gene 25601) (UniProt P33535). The experiment in a line: NVS_GPCR_rOpiate_NonSelectiveNa: NovaScreen (NVS) G Protein-Coupled Receptor Assay for rat Opioid Receptor, Non-selective Sodium (Na+) Binding (AID 2283311). In short, it runs like this: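 Rat forebrain membranes, radioligand displacement with filter scintillation counting, 1.5 h incubation. Screened in duplicate at 25 µM; hits then run in concentration-response up to 50 µM; loss of binding fitted versus DMSO.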
Chain of rat Opioid Receptor, Non-selective Sodium (Na+) Binding, Oprm1 (gene 25601) (P33535 whole entry, looked up): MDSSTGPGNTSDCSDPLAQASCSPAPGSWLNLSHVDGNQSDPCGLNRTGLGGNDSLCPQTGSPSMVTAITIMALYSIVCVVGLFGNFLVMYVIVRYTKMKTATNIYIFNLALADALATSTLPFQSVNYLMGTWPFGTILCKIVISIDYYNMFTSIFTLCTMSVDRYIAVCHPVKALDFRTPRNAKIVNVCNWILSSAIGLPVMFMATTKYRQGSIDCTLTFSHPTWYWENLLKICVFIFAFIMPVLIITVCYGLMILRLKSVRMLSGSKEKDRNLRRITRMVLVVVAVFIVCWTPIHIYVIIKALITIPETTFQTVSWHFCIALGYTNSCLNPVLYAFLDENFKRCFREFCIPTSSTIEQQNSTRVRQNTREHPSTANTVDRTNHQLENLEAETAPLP
On to `COc1ccc(C(=CC(=O)N2CCOCC2)c2ccc(Cl)cc2)cc1OC`, for which the outcome was inactive.

With `CCc1cccc(C)c1N(C(=O)CCl)C(C)COC` (stereo not drawn), the AC50 was 12.4 µM (active). Take `CCOP(=S)(OCC)Oc1ccc([N+](=O)[O-])cc1`: the call was inactive. The same measure, in the same setting: next, `CCCSP(=O)(OCC)SCCC`: “inactive”.
